Screening results (PubChem BioAssay)
DT40 TDP1 CPT: DT40-hTDP1 cell growth loss with CPT; actives 12% (n = 420,000); Potency, µM (highest dose often 46.2 µM), for the others: top-dose activity change, negative = growth inhibition, actives largely listed as inhibitors; AID 686979; chicken DT40 Tdp1-/-;hTDP1 cells + 20 nM CPT, ATP luminescence, 48 h; further: on the % scale 0 is the no-effect control and ±100 the full control effect; nearly all actives have a fitted effect of over 55% in size
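Chicken DT40 Tdp1-/- cells stably complemented with human TDP1 were seeded at 400 cells/well in medium containing 20 nM camptothecin, exposed to pin-transferred compounds, and grown at 37 °C for at least 48 hr. Viability was read as ATP luminescence.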
TDP1 cell noCPT: qHTS for Inhibitors of human tyrosyl-DNA phosphodiesterase 1 (TDP1): qHTS in cells in absence of CPT | AID 686978, 2013 | Potency, µM (highest dose often 46.2 µM), for the others: top-dose activity change, negative = growth inhibition, most hits filed as inhibitors | actives 15% (n = 420,000) | DT40 Tdp1-/- hTDP1 cells, no CPT, ATP luminescence, 48 h; further: on the % scale 0 is the no-effect control and ±100 the full control effect; nearly all actives have a fitted effect of over 55% in size
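Chicken DT40 Tdp1-/- cells complemented with human TDP1, screened without camptothecin (DMSO vehicle only), 400 cells/well. Compounds pin-transferred, cells incubated at 37 °C for at least 48 hr. Growth read as ATP-dependent luminescence (CellTiter-Glo, 30 min at RT).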
TGFb inhibitor: inhibitors of TGF-b signaling | HepG2 CAGA-GFP TGF-b/SMAD3 reporter, GFP fluorescence, 18 h; TGF-beta stimulated, 500 pg/mL final | Potency, µM (top dose mostly 46.1 µM), for the others: at the highest dose activity, negative = inhibition, actives largely listed as inhibitors | actives 1.2% (n = 410,000) | AID 588855; further: on the % scale 0 is the no-effect control and ±100 the full control effect; nearly all actives have a fitted effect of over 65% in size
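Inhibition was scored as loss of TGF-beta-induced (500 pg/mL final, 18 hours, 37 degrees C) GFP in HEPG2 cells carrying a CAGA-GFP reporter, in DMEM with 1% FBS. Well GFP was summed per cell; Activity was normalised to unstimulated and stimulated DMSO wells, then concentration-response fitting.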
ATXN2 expr inh: ATXN2 expression inhibition. Potency, µM (top dose mostly 57 µM), for inactives: at the top dose activity change, negative = inhibition, most hits filed as inhibitors. HEK-293 ATXN2-luciferase reporter, luminescence, 24 h. AID 1745845. actives 0.72% (n = 360,000); further: on the % scale 0 is the no-effect control and ±100 the full control effect; nearly all actives have a fitted effect of over 55% in size
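ATXN2-luciferase reporter cells (luciferase flanked by upstream and downstream ATXN2 gene portions) were treated 24 h at 37 °C with compounds at up to 57 uM. SteadyGlo luminescence gave expression; GF-AFC fluorescence gave viability.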
HepG2 tox: kills HepG2 cells in TGF-b inhibitor counter-screen | AID 588856 | actives 0.76% (n = 410,000) | HepG2 CAGA-GFP viability, ATP luminescence, 18 h | Potency, µM (top dose mostly 46.1 µM), for inactives: top-dose activity change, negative = cytotoxicity, hits mostly cytotoxic
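CellTiter-Glo luminescence gave cytotoxicity after 18 hours at 37 degrees C. The cells were HepG2 CAGA-GFP in 1% FBS DMEM, stimulated with 500 pg/mL TGF-beta after compound addition. %Activity was normalised to no-cell wells (complete cell-killing) and DMSO (no toxicity), and curves were fitted and classified.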
ATXN viability: reduces viability in counter-screen for ATXN expression inhibitors; AID 651635; actives 0.49% (n = 400,000); S2 cells (HEK-293 line with an ATXN2-luciferase reporter) viability, CellTiter-Fluor protease fluorescence, 24 h; Potency, µM (titrated, usually from 56.7 µM), usual class: cytotoxic; further: nearly all actives have a fitted effect of over 40% in size
* = called active by the depositor; i = inactive; ? = inconclusive; nt = no result given. A selection: hits, their analogues and other compounds. The true share with any hit is near 17%. The call rests on the fitted dose curve; in most records, active means well fitted curve in the direction sought with a large enough effect; inconclusive means small, poorly fitted or top-dose-only effect, or another doubt; inactive means no such curve, though single readings can be large; an effect the other way counts as inactive or inconclusive. Potency means the concentration at half of the fitted maximal effect.

SMILES | DT40 TDP1 CPT | TDP1 cell noCPT | TGFb inhibitor | ATXN2 expr inh | HepG2 tox | ATXN viability
CCC(=O)NCCc1sc2nc(-c3ccc(OC)cc3)nn2c1C | -25% | ? | -10% | 11% | 3% | ?
COc1ccc(CC(=O)Nc2c(C(=O)Nc3ccc(F)cc3)oc3ccccc23)cc1OC | 12µM* | 21µM* | 1% | 21% | -3% | i
Cc1c(C(=O)OCC2CCCO2)[nH]c2c1C(=O)CC(c1ccco1)C2 (centres undefined) | 3.7µM* | 3.7µM* | -3% | -5% | -25% | i
COc1ccc(CCNc2ncnc3c2[nH]c2cc(OC)c(OC)cc23)cc1OC | 4.6µM* | 6.5µM* | ? | ? | 2% | ?
CC(C)CN(CCNC(=O)CN1N=C(c2ccc(Cl)cc2)CCC1=O)CC(C)C | -25% | -19% | 5% | 0% | 6% | i
CC(=O)c1ccc(NC(=O)c2ccc(CSc3ccccc3)o2)cc1 | 16µM* | ? | -17% | 0% | -32% | i
CN1CCN(C(=O)c2cccc(S(=O)(=O)N3CCCC3)c2)CC1 | -10% | -1% | -3% | -7% | 8% | i
Cc1c2cnn(-c3ccccc3)c(=O)c2c(C)n1CCCC(=O)Nc1ccc(F)cc1F | ? | 16µM* | ? | 0% | -17% | i
CCN(CC)c1ccc(S(=O)(=O)N2CCOCC2)cc1NC(=O)c1cc(=O)c2ccccc2o1 | 8.2µM* | 7.3µM* | 5% | nt | -16% | i
COc1ccc(CCNc2nc(=S)[nH]c3cc(OC)c(OC)cc23)cc1OC | -29% | ? | -9% | nt | -9% | i
Oc1cccc(/C=N/n2c(C3CCCCC3)n[nH]c2=S)c1 | 7% | -22% | 0% | 7% | 4% | i
O=C(NC1CCCCC1)C(c1ccc2ncccc2c1)N(Cc1ccc2c(c1)OCO2)C(=O)c1cccs1 (centres undefined) | 18µM* | ? | -30% | ? | -30% | ?
CC1=C/C(=N\NC(=S)Nc2cccnc2)CC(C)(C)C1 | 1.3µM* | 2.1µM* | ? | -22% | -27% | i
Cc1c(C)n(C)c2ccc(C(=O)NCCCN3CCCC3)cc12 | -13% | -14% | -1% | nt | -11% | ?
COc1cccc(-c2ncc3ccccc3c2COC(=O)c2ccc(C(C)(C)C)cc2)c1 | ? | ? | -4% | -17% | -30% | i
COc1cc(OC)cc(-c2sc3ccc(OC)cc3c2C#CC(C)(C)O)c1 | -15% | -12% | ? | -21% | -28% | i
Cc1nc(NC(N)=S)sc1C(=O)Nc1ccccc1 | -16% | -9% | 3% | 6% | 11µM* | i
COC(=O)c1ccc2c(=O)n(CCCCCC(=O)NCCc3ccc(Cl)cc3)c(=O)[nH]c2c1 | -28% | ? | ? | nt | -30% | nt
OCCNCc1c(OCc2ccc(Cl)cc2)ccc2ccccc12 | 18µM* | 23µM* | ? | ? | -96% | ?
COc1ccccc1C(NC(=O)C1CCN(CCOc2ccc3ccccc3c2)CC1)c1ccccn1 (centres undefined) | 15µM* | 15µM* | 14µM* | ? | -82% | ?
Cc1cc(/C=C2\SC(=Nc3ccccc3)NC2=O)c(C)n1-c1ccc(S(N)(=O)=O)cc1 | 5.2µM* | 2.6µM* | 13µM* | ? | -51% | i
CCC(/C=N/NC(=O)C(=O)N/N=C/C(CC)CC)CC | 1% | 9% | 0% | 5% | -3% | i
Nc1ccc(C(=O)OCC(O)CO)cc1 (centres undefined) | nt | nt | nt | -1% | nt | i
Cc1ccccc1NC(=O)Cn1cc(C(=O)c2ccco2)c2ccccc21 | ? | ? | 8% | -8% | -18% | i
CC(Cc1c[nH]c2ccccc12)C(=O)NCc1ccco1 (centres undefined) | -28% | -16% | -1% | 4% | -8% | i
SMILES | DT40 TDP1 CPT | TDP1 cell noCPT | TGFb inhibitor | ATXN2 expr inh | HepG2 tox | ATXN viability
OCCN1CCN(c2cc(-c3ccc4ccccc4c3)nc3ccnn23)CC1 | 18µM* | ? | 25% | 12% | -9% | i
COC(=O)Cc1nnc(SCC(=O)Nc2ccccc2)c2ccccc12 | 18µM* | 23µM* | ? | nt | -69% | ?
Cc1ccc(C(=O)NCC(=O)OCC(=O)c2c(N)n(C)c(=O)n(C)c2=O)s1 | 2% | -7% | -29% | 5% | -5% | i
Cn1c(C(=O)NCCc2c[nH]c3ccccc23)cc2sccc21 | ? | ? | -3% | 27% | -25% | i
COc1ccc(N(CC(=O)NCCSCc2ccc(C)cc2)S(=O)(=O)c2ccccc2)cc1 | ? | 7.3µM* | -23% | -4% | -8% | i
CCOc1ccc(C(=O)CN2CCN(S(=O)(=O)c3ccc(Br)cc3)CC2)cc1 | ? | -24% | ? | -11% | -4% | i
CNC(=O)COc1ccc(S(=O)(=O)N2CCCC2)cc1 | 29µM* | ? | -7% | -8% | 3% | i
CCOc1ccc(NC(=O)C2(c3ccc(OC)c(OC)c3)CCCC2)cc1 | -23% | ? | -13% | -10% | -6% | i
COc1cccc(OC)c1C(=O)OCC(=O)N1CCC(Cc2ccccc2)CC1 | -4% | -6% | 2% | 4% | 14% | i
C/C(=N\NC(=O)c1cc(-c2cccc([N+](=O)[O-])c2)n[nH]1)c1ccccc1O | ? | ? | ? | ? | -32% | i
CCOc1ccc(Cl)cc1-c1cc(C(=O)Nc2ccc(F)cc2)[nH]n1 | ? | 16µM* | ? | ? | -23% | ?
C=CCN1C(=O)C2(NNc3ccccc3O2)c2ccccc21 (centres undefined) | 6.5µM* | 8.2µM* | 33% | -13% | -52% | i
CCOc1ccc(C(=O)c2cn(CC(=O)Nc3ccc(OC)cc3)c3cc4c(cc3c2=O)OCO4)cc1 | ? | -27% | -5% | 11% | -3% | i
CC(C)OC(=O)CN1C(=O)S/C(=C/c2ccc(N3CCCCC3)o2)C1=O | 16µM* | 20µM* | 68% | -3% | -60% | i
Cc1cc(N2CCN(C(=O)c3ccco3)CC2)n2nc(C)nc2n1 | -3% | 5% | 5% | 9% | 5% | i
COc1ccc(N2CCN(C(=O)c3ccc(CNS(=O)(=O)c4cc(C)ccc4C)cc3)CC2)cc1 | 21µM* | 15µM* | ? | -22% | -28% | ?
